# Screening results deposited in PubChem by National Center for Advancing Translational Sciences (NCATS).
# SMN2 splice up: enhancers of SMN2 splice variant expression; HEK293 SMN2-luciferase splicing reporter, luminescence, 30-36 h; Potency, µM (top dose mostly 46.1 µM), inactives show top-dose activity change, positive = activation, actives largely listed as activators; 2.8% of 210,000 active; AID 1458; note: % of control where 0% means no effect; nearly all actives have a fitted effect of over 55% in size
#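 qHTS luciferase splicing reporter: luminescence rises when SMN2 exon 7 is included in transfected HEK293 cells. Compound exposure lasted 30-36 h at 37C, with 4.5 mM final sodium butyrate as control, followed by a ONE-Glo read.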
# Rab9 promoter act: Rab9 promoter activation; AID 485297; Potency, µM (series often up to 9.22 µM), without a hit: top-dose activation, negative = inhibition, hits mostly activators; 2.8% of 320,000 active; Huh7 Rab9 promoter-luciferase reporter, luminescence, 24 h; note: % of control where 0% means no effect; nearly all actives have a fitted effect of over 60% in size
#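 Using Huh7 cells stably transfected with Rab9 promoter–luciferase, compounds were incubated 24 h at 37 °C, 5% CO2; luciferase luminescence was read 10 min after reagent addition.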
# FLuc counter: counter-screen for miR-21 project: firefly luciferase inhibitors or activators; P08659; purified FLuc, Km substrates, luminescence inhibition; Potency, µM (titrated, usually from 57.5 µM), for inactives: top-dose activity change, negative = inhibition, hits mostly inhibitors; 6.9% of 360,000 active;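 note: plate controls were vehicle for no effect and reference inhibitor for full effect; nearly all actives have a fitted effect of over 55% in size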
# Target sequence (P08659 whole entry, looked up): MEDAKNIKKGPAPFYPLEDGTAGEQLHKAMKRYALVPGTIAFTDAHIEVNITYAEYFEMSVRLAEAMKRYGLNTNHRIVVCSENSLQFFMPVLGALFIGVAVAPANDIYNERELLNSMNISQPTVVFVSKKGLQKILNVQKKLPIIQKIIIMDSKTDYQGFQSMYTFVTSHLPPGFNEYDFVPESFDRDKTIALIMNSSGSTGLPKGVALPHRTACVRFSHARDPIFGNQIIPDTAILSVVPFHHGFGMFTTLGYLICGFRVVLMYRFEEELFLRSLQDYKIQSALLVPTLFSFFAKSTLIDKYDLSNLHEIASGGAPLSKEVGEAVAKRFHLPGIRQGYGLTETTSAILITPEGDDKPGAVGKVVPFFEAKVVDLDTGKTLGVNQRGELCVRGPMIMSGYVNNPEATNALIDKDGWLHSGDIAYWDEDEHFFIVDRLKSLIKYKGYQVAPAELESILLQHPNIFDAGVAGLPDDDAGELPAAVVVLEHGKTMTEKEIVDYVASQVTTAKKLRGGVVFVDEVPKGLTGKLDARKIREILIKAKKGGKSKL
#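 Purified P. pyralis luciferase (10nM final) with 10uM D-luciferin and 10uM ATP (Km levels) in 50mM Tris acetate pH 7.5, 10mM Mg acetate, 0.01% Tween-20, 0.05% BSA; qHTS 6-point titration, ~60 µM downward; luminescence read.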
# ELG1 DNA repair: inhibitors of ELG1-dependent DNA repair in HEK293T cells. Potency, µM (top dose mostly 46.1 µM), inactives show at the highest dose activity change, negative = inhibition, most hits filed as inhibitors. HEK293T ELG1-luciferase reporter, luminescence, 16 h; DNA damage induced by 5-fluorouridine. 2.3% of 330,000 active; note: % is set by controls: 0 for no effect and ±100 for the full control effect; nearly all actives have a fitted effect of over 55% in size
#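 Cells (2,000 per well) received 5-fluorouridine plus test compound or DMSO and were incubated 16 hr at 37 °C, 5% CO2. Luciferase activity was read by luminescence 30 min after ONE-Glo addition; signal suppression marked inhibition of damage-induced ELG1 function.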
# ELG1 genotoxic: inducers of genotoxicity in HEK293T ELG1-luciferase cells; HEK293T ELG1-luciferase reporter, luminescence, 16 h; Potency, µM (top dose mostly 46 µM), without a hit: at the highest dose activity change, positive = activation, hits mostly activators; 1.3% of 330,000 active; AID 504466; note: % of control where 0% means no effect; nearly all actives have a fitted effect of over 60% in size
#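 ELG1-luciferase HEK293T cells, 2,000/well; compound pinned in; 16 hr, 37 °C, 5% CO2; ONE-Glo, 30 min RT; luminescence on CCD imager.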
# NPC1 prom act: NPC1 promoter activation | 2.4% of 320,000 active | Potency, µM (doses to about 9.22 µM), inactives show top-dose activation, most hits filed as activators | AID 485313 | Huh7 NPC1 promoter luciferase reporter, 24 h; note: % of control where 0% means no effect; nearly all actives have a fitted effect of over 60% in size
#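 NPC1 promoter–luciferase Huh7 cells; 24 h compound; luminescence.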
# * marks the source's active call; other numbers are inactive results; ? = inconclusive; . = not tested or not shown; [ ] = remark or other dose. In the library only some 9.4% were active in any assay of this set; here they are far more common. Calls come from the whole dose curve; as a rule, active = well fitted curve in the direction sought with a large enough effect; inconclusive = small, poorly fitted or top-dose-only effect, or another doubt; inactive = no such curve, though single readings can be large; an effect the other way counts as inactive or inconclusive. Potency is the fitted concentration of half-maximal effect.
SMILES,SMN2 splice up,Rab9 promoter act,FLuc counter,ELG1 DNA repair,ELG1 genotoxic,NPC1 prom act
CCOc1ccccc1NS(=O)(=O)c1ccc2c(c1)CC(C)N2C(=O)C1CC1 (stereo not given),.,.,-4%,.,.,.
Nc1sc(-c2ccccc2)cc1C(=O)N/N=C/c1ccc(Cl)cc1,.,-1%,6µM*,-3%,1%,0%
O=C(Nc1cccc(NC(=O)c2ccccc2Cl)c1)c1ccc([N+](=O)[O-])o1,.,4%,21µM*,23µM*,-20%,-16%
CCc1cc2c(cc3c(=O)n(CC(=O)NC(C)C)nc(CC)n32)s1,2%,.,-3%,.,.,.
CC(C)(CO)NC(=O)c1ccc2c(c1)C(=O)c1ccccc1-2,.,?,19µM*,?,23µM*,2.5µM*
O=S(=O)(c1ccccc1)N1CCC[C@@]2(CCN(c3ccncc3)C2)C1,-23%,.,.,.,.,.
COc1ccc(N2CC(NC(=O)c3ccc(S(=O)(=O)N4CCCCC4)cc3)CC2=O)cc1 (stereo not given),.,.,-6%,.,.,.
Cc1nn(Cc2ccccc2Cl)c2sc(C(=O)Nc3ccccc3N3CCOCC3)cc12,-59%,-4%,-1%,23µM*,-11%,-3%
O=C(COc1ccc(Cl)cc1)Nc1ccc(C(=O)OCc2cc(=O)n3ccsc3n2)cc1,.,.,-6%,.,.,.
COc1cccc(/C=N/Nc2nc3ccccc3[nH]2)c1OC,.,2.5µM*,5.4µM*,?,-20%,4µM*
CCOc1ccc(S(=O)(=O)Nc2nc3ccccc3nc2Nc2ccc(N3CCOCC3)cc2)cc1,-2%,-5%,11µM*,-6%,-4%,-3%
O=C(CSc1ccccc1)Nc1ccccc1C(=O)O,1%,.,21µM*,.,.,.
C/C=C\C(=O)Nc1cccc(C2=NOC3(C2)C[C@@H](C(N)=O)N(C(=O)COc2ccc(Cl)cc2)C3)c1 (stereo not given in full),.,-3%,1%,0%,2%,-3%
Cc1ccc(NS(=O)(=O)c2ccc(-c3cc(C)no3)cc2)c(C)c1,.,.,-20%,.,.,.
O=c1c(N2CCN(c3cccc(C(F)(F)F)c3)CC2)csc2ccccc12,.,.,0%,.,.,.
COc1ccc(CCNC(=O)CCc2c(C)c3cc4c(C)c(C)oc4cc3oc2=O)cc1,1%,.,0%,.,.,.
Cc1ccc(-n2ncc3c(SCc4ccccc4)ncnc32)cc1,11µM*,?,11µM*,?,?,4µM*
O=C(c1ccc(F)cc1)c1ccc(N2CCCCC2)cc1,.,2.5µM*,6.7µM*,?,?,2.8µM*
Cc1ccc(-c2nc(S(=O)(=O)c3ccc(Cl)cc3)c(N3CCCCC3)o2)cc1,-1%,.,-1%,.,.,.
C=CCn1c(=O)c(C(=O)Nc2ccccc2O)c(O)c2ccccc21,3%,7%,?,?,1%,2%
O=c1c(O)c(-c2cc(O)c(O)c(O)c2)oc2cc(O)cc(O)c12,-11%,-8%[46.1 µM],?,13%,-8%,1%[46.1 µM]
COc1cc(/C=C/c2nc(C#N)c(N3CCN(C)CC3)o2)cc(OC)c1OC,5%,.,-7%,.,.,.
CCc1nnc(NC(=O)c2cc(C)nc3ccccc23)s1,5%,3%,-16%,2%,2%,1%
O=C(NC1CCCCC1)c1n[nH]c2c1CC(c1ccccc1)CC2 (stereo not given),.,1.8µM*,3µM*,?,?,2.2µM*
N#Cc1cccc(NC(=O)C2CCN(c3cnccn3)CC2)c1,.,.,-7%,.,.,.
SMILES,SMN2 splice up,Rab9 promoter act,FLuc counter,ELG1 DNA repair,ELG1 genotoxic,NPC1 prom act
COC(=O)c1ccc(Cl)cc1NC(=O)N(Cc1ccc(OC)cc1)C1CCN(C(C)=O)CC1,.,.,-2%,.,.,.
O=S(=O)(c1ccc(Nc2ccc(-c3ccc4c(c3)OCCO4)nn2)cc1)N1CCCC1,5%,20%,5.4µM*,?,2%,17%
CS(=O)(=O)N1CCN(c2ccc(NC(=O)c3ccc([N+](=O)[O-])o3)cc2)CC1,.,2.2µM*,-16%,?,?,?
Cc1ccc(C(=O)Nc2ncc(Cc3ccc(F)cc3)s2)o1,11µM*,2.8µM*,2.7µM*,?,?,2.5µM*
CCc1ccc(/C=C2/C(=O)NC(=O)N2C(C)=O)cc1,.,28%,8.5µM*,?,12%,15%
CCCCC[C@H](O)/C=C/C=C/C=C/[C@H](O)C/C=C\CCCC(=O)O,5%,.,.,.,.,.
COc1ccc(NC(=O)c2cc(-c3cccs3)on2)cc1,.,-3%,?,?,16µM*,1%
COc1ccc(CNC(=O)c2ccc(SC)cc2OC)cc1,8%,2%,-3%,-1%,2%,0%
N/N=C(/Cc1nc2ccccc2[nH]1)c1ccc([N+](=O)[O-])cc1,?,28%,12µM*,15%,1%,16%
CC(=O)N1CCc2cc(S(=O)(=O)NCCC(=O)Nc3cc(C)cc(C)c3)ccc21,-5%,-11%,-1%,10%,4%,0%
CC1=Nc2ccccc2/C1=C/c1c(N)n2c(S(=O)(=O)C(C)C)nsc2nc1=O,2%,-4%,24µM*,-6%,1%,-3%
OC1(c2cccc(C(F)(F)F)c2)CCN(c2ccc(-c3ccccc3)nn2)CC1,?,1.4µM*,-19%,?,14%,3.2µM*
O=C(COc1ccc(Cl)cc1)Nc1cccc(S(=O)(=O)NC2=NCCCCC2)c1,.,-6%,15µM*,-19%,16%,3%
C=CCCC(=O)Nc1nc(C)c(-c2csc(Nc3cc(OC)ccc3OC)n2)s1,-43%,-12%,-18%,7.3µM*,-7%,-29%
Cc1cc(C)n2cc(CSCc3ccco3)nc2n1,2%,2%,1%,?,5%,-2%
COc1cccc(-c2nccc(-n3ccnc3)n2)c1,13µM*,.,.,.,.,.
O=C(N/N=C/c1c[nH]c2ccccc12)c1cccc(Cl)c1,.,?,21µM*,?,14%,?
CN(C)/C=N/c1nc2ccc3c(c2s1)CCCC3,14µM*,3.5µM*,6µM*,?,?,2.5µM*
CC(=O)N(/N=C1\Sc2ccccc2C1=O)c1cccc(C)c1,5.6µM*,14%,11µM*,?,?,?
CC(=O)N1c2c(cc(Br)cc2S(=O)(=O)N2CCN(c3cccc(Cl)c3)CC2)CC1C (stereo not given),5%,.,-10%,.,.,.
COc1cccc2cc(-c3ccccc3)c(=O)oc12,11µM*,2.8µM*,8.5µM*,?,?,2.5µM*
O=C(Nc1cccnc1)c1cc(-c2ccc(Cl)c(Cl)c2)on1,.,-2%,?,25%,23%,-3%
Cc1cc(C(=O)CSc2nc3ccccc3n2CCC#N)c(C)n1Cc1cccs1,?,?,?,23%,8.2µM*,25%
Cc1cccc(NC(=O)Cc2nc(-c3c[nH]c(C(=O)N4CCCC4)c3)cs2)c1,.,-4%,-15%,?,-9%,0%
